# Cy5 interf NS3h: Cy5 fluorescence interference, HCV helicase counter-screen; Cy5-dT15 DNA with NS3h; actives lie on both sides; signal over control mean, under 1 quenches; 6% of 16,000 active; fluorescence interference ratio at 100 µM; AID 720488;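 active = compound fluorescence over control fluorescence at most 0.8, a quencher, or at least a set upper limit, an enhancer; inactive = ratio between 0.8 and the set upper limit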
# HCV NS3h FP: hepatitis C NS3 helicase inhibition, primary screen. NS3h Cy5-dT15 DNA binding, fluorescence polarization. inhibition, % at 100 µM. 1.6% of 16,000 active;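 active = inhibition above the average over every tested compound plus 3 SD, cut at about 40% in these data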
# NS3h confirm: hepatitis C NS3 helicase inhibition, confirmation | shares compounds with HCV NS3h FP | NS3h binding to Cy5-dT15 DNA, fluorescence polarization | inhibition, % at 100 µM | 20% of 240 active;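 active = percent inhibition of 50% or more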
# SSB FP counter: E. coli SSB-DNA binding inhibition, NS3h counter-screen; shares compounds with HCV NS3h FP; E. coli SSB binding Cy5-dT15, fluorescence polarization; inhibition, % at 100 µM; 40% of 240 active; AID 720486;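 active = inhibition of at least 50%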;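 also: displacers lower Cy5 polarization so higher inhibition means more SSB displaced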
# Target sequence (P0AGE0 whole entry, looked up): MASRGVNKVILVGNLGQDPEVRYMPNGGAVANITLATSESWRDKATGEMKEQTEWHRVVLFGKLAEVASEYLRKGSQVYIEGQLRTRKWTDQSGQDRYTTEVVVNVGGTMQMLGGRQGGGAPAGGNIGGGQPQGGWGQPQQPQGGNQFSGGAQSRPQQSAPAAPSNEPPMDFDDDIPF
# Cy5 SSB interf: counter-screen for HCV NS3 helicase inhibitors: fluorescence interference; shares compounds with HCV NS3h FP; Cy5-dT15/E. coli SSB fluorescence interference; actives lie on both sides; fluorescence interference ratio at 100 µM; 8% of 240 active; AID 720487;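 active = fluorescence interference ratio at or above 1.2, signal boosting, or at or below 0.8, signal quenching; inactive = ratio between 0.8 and 1.2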;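 also: ratio of compound well signal to mean negative control signal so 1 means no effect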
# Cy5 fluor confirm: Cy5 fluorescence interference, confirmation counter-screen | fluorescence interference ratio at 100 µM, hits read low | 44% of 240 active | Cy5-dT15 DNA/NS3h fluorescence interference counterscreen | shares compounds with HCV NS3h FP;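 active = fluorescence interference ratio at or below 0.8 quencher or at or above a set limitenhancer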;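 also: ratio of compound fluorescence to mean of negative controls so 1 means no interference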
# The depositor's hits bear a star; nt = no result given. Compounds with a hit are over-represented: about 6.9% of the library has one in this group of screens.
SMILES,Cy5 interf NS3h,HCV NS3h FP,NS3h confirm,SSB FP counter,Cy5 SSB interf,Cy5 fluor confirm
CCCCNC(=O)/C(=C\c1ccc(-c2cccc([N+](=O)[O-])c2)o1)NC(=O)c1ccccc1,1,7,nt,nt,nt,nt
CCOC(=O)C1(P(=O)(c2ccccc2)c2ccccc2)CCOCC1,0.93,-1,nt,nt,nt,nt
Cc1c(C(=O)O)cccc1-n1c(C)ccc1C,1.4*,97*,67*,106*,0.94,0.95
O=C(Nc1ccc(Cl)c(Cl)c1)c1ccc2c(c1)OCCO2,1.1,39,41,47,0.95,0.86
O=C1NC(=O)N(c2ccccc2Cl)C(=O)C1=Cc1ccc2c(c1)OCO2,0.92,29,nt,nt,nt,nt
O=C(NCc1ccc(F)cc1)c1ccccc1I,1,10,nt,nt,nt,nt
CN(C)c1ccc(N2C(=O)C=CC2=O)cc1,0.96,65*,43,16,1,0.76*
COc1ccc(C(=O)Nc2ccc(C)cc2C)cc1OC,1,6,nt,nt,nt,nt
N/C(=N/OC(=O)c1ccc(I)cc1)c1ccc([N+](=O)[O-])cc1,0.95,3,nt,nt,nt,nt
CN1C(=O)/C(=C/c2ccc(-c3ccc(C(=O)O)cc3)o2)SC1=S,1.2*,76*,11,34,0.92,0.99
CN(C)c1ccc(NC(=O)N2CCOCC2)cc1,2.1*,157*,55*,82*,1.1,0.95
CCc1cc2c(C)c(CC)c(=O)oc2cc1OCC(C)=O,1,-4,nt,nt,nt,nt
COc1cc([N+](=O)[O-])ccc1N=S(C)C,0.93,-7,nt,nt,nt,nt
O=C1NC(=O)C(=Cc2cccc(OCc3ccc(Cl)cc3Cl)c2)C(=O)N1,1,38,23,17,1,0.74*
O=C1C2C(C(=O)N1/N=C\c1ccc(Br)cc1)C1C=CC2C12CC2 (stereo not drawn),1.1,7,nt,nt,nt,nt
CCOc1ccc(C(=O)Nc2ccc(C)cc2[N+](=O)[O-])cc1Cl,1,7,nt,nt,nt,nt
O=C(NCCCN1CCOCC1)/C(=C/c1ccc(-c2cccc([N+](=O)[O-])c2)o1)NC(=O)c1ccccc1,0.87,5,nt,nt,nt,nt
Cc1occc1-c1nc(-c2cccnc2)no1,1.1,3,nt,nt,nt,nt
COc1cc(C=C2C(=O)NC(=S)NC2=O)cc(Br)c1OCCOc1ccc(C)c(C)c1,0.96,36,nt,nt,nt,nt
CCOC(=O)c1ccc(-c2ccc(C(=O)Nc3ccc(-c4nc5ccccc5o4)c(O)c3)o2)cc1,1.1,3,nt,nt,nt,nt
Cn1cnnc1Sc1cc(N2CCN(CCO)CC2)ccc1[N+](=O)[O-],0.88,10,nt,nt,nt,nt
CCc1ccc(-c2nn(-c3ccccc3)cc2/C=C/C(=O)O)cc1,1.1,12,nt,nt,nt,nt
O=C(CSc1nnc(-c2ccco2)n1-c1ccccc1)Nc1ccccc1[N+](=O)[O-],0.98,4,nt,nt,nt,nt
COc1ccc(NC(=O)/C(C#N)=C\c2ccc(-c3ccc(C(=O)O)c(Cl)c3)o2)cc1,1.1,59*,7,16,0.88,0.75*
O=C(/C=C/c1ccco1)NCc1ccc2c(c1)OCO2,0.94,3,nt,nt,nt,nt
SMILES,Cy5 interf NS3h,HCV NS3h FP,NS3h confirm,SSB FP counter,Cy5 SSB interf,Cy5 fluor confirm
O=C1c2ccccc2C(=O)C1(Nc1ccc(F)cc1)c1ccccc1,0.98,17,nt,nt,nt,nt
Cc1ccccc1-n1c(O)c(C=C2C=CC=N2)c(=O)[nH]c1=S,0.75*,63*,58*,140*,0.72*,0.74*
Cc1cccc(NC(=O)c2ccccc2NC(=O)/C=C\c2ccco2)c1C,0.93,5,nt,nt,nt,nt
Cc1ccc(S(=O)(=O)Oc2ccccc2C(=S)N2CCOCC2)cc1,1,2,nt,nt,nt,nt
CCOc1ccc2ccccc2c1C=C1C(=O)NC(=S)NC1=O,0.89,44*,19,39,0.94,0.97
O=C1ON=C(c2ccccc2)/C1=C\c1ccc(OCc2ccccc2)cc1,1,40,3,9,0.96,0.75*
O=c1[nH]c2ccccc2nc1C=C(O)c1cccc(Br)c1,0.93,2,nt,nt,nt,nt
CS(=O)(=O)N1CCN(C(=O)COc2ccccc2)CC1,1.1,5,nt,nt,nt,nt
CN(C)c1ccc(/C=C(\NC(=O)c2ccccc2)C(=O)N/N=C\c2cc(O)ccc2[N+](=O)[O-])cc1,0.65*,45*,25,76*,0.79*,0.73*
COc1ccc(CCNC(=O)C(=O)Nc2cccc(C)c2)cc1,1.1,0,nt,nt,nt,nt
CCOC(=O)c1c(C)oc2cc(Br)c(OCc3ccc([N+](=O)[O-])cc3)cc12,1,9,nt,nt,nt,nt
COc1ccc(-c2cc(C(F)(F)F)n3nc(C(=O)Nc4ccccc4C(F)(F)F)cc3n2)cc1,1.1,4,nt,nt,nt,nt
COc1ccc(-c2cc(-c3ccccc3)n[nH]2)c(O)c1,1.3*,43*,7,11,0.93,0.73*
COCC(O)CN1CCN(c2ccc([N+](=O)[O-])cc2Cl)CC1 (stereo not drawn),0.99,-13,nt,nt,nt,nt
CCn1c2ccccc2c2cc(CNCCc3ccc(OC)c(OC)c3)ccc21,0.99,-13,nt,nt,nt,nt
O=C(Nc1ccccc1C(=O)Nc1ccc(Cl)cc1)c1cccs1,0.94,7,nt,nt,nt,nt
NC(=O)c1ccccc1NC(=O)/C(=C/c1ccccc1)c1ccccc1,1.1,25,nt,nt,nt,nt
CC(=O)COc1ccc2c(oc(=O)c3ccccc32)c1C,1,30,9,4,0.97,0.71*
Cc1ccc[n+](CC(=O)c2ccc(-c3ccccc3)cc2)c1,0.96,2,nt,nt,nt,nt
CCN(C)c1ccc(C=C2C(=O)NC(=O)NC2=O)cc1,1.9*,92*,111*,95*,1.5*,2.2*
CCOC(=O)c1ccccc1NS(=O)(=O)c1cccs1,0.97,0,nt,nt,nt,nt
CCOc1cc(OCC)cc(C(=O)Nc2cccc3nsnc23)c1,1.1,8,nt,nt,nt,nt
O=C(Nc1ccc(Cl)cc1)N1CCN(c2ccccc2Cl)CC1,1.1,12,nt,nt,nt,nt
O=C1NN(c2ccc(F)c(Cl)c2)C(=O)/C1=C\c1ccc(-c2cccc(C(=O)O)c2)o1,0.8*,43*,13,27,0.92,0.96
O=C(Nc1cccnc1)N1CCOCC1,1,-10,nt,nt,nt,nt
SMILES,Cy5 interf NS3h,HCV NS3h FP,NS3h confirm,SSB FP counter,Cy5 SSB interf,Cy5 fluor confirm
C=C(C)C(=O)Oc1ccc(N2C(=O)C=CC2=O)cc1,1,81*,55*,4,0.93,0.92
Cc1ccc(C)n1/N=C1/NC(=O)CS1,0.97,90*,77*,107*,0.93,0.97
O=C(Cc1cccc2c(S(=O)O)cccc12)NC(c1ccccc1)c1ccccc1,1,8,nt,nt,nt,nt
COc1ccc(CCNC(=O)C(=O)NCc2ccncc2)cc1,0.96,5,nt,nt,nt,nt
N#CN=C1CCCN1C(=O)c1ccccc1,1.1,5,nt,nt,nt,nt
CC(C(=O)NCc1ccco1)N1C(=O)c2ccccc2C1=O (stereo not drawn),1.1,4,nt,nt,nt,nt

# Screens as filed in PubChem.
